Screening data from PubChem.
Shown are actives, neighbours in structure and some others; about 4.9% of the full set was active somewhere.
HSF-1 act – increases HSF-1 driven luciferase reporter signal | activation, % at 9 µM | AID 504408 | actives 1.7% (n = 300,000) | NIH3T3-HGL HSF-1 luciferase reporter, MG132, 8 h; 100% = twice DMSO control signal;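 active = mean replicate activation of at least 50% with a set share of replicates each reaching 50%; inconclusive = only one of those two conditions met; inactive = mean below 50% and too few replicates reaching it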
dFosB act – activators of mouse delta FosB homodimer; P13346; purified delta FosB, TAMRA-CDK5 oligo fluorescence polarization; percent of positive-control signal above neutral wells; activation, % at 25 µM; actives 0.99% (n = 340,000); AID 493131;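 active = mean activation above about 17%, with every replicate also reaching it, limit read from the data, passing the limit was not always enough; inconclusive = only one of the two conditions met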
Target sequence (P13346 whole entry, looked up): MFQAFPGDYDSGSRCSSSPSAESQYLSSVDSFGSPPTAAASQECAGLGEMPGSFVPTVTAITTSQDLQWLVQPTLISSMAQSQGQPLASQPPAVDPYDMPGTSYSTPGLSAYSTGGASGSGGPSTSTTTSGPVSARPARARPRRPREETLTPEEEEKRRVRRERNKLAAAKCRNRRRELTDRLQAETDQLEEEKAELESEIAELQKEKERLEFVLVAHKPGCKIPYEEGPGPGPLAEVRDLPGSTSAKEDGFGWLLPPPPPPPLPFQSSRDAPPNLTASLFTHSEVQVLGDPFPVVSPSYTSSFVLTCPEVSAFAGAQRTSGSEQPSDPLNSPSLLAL
HSP90 refold inh – inhibitors of HSP90 luciferase refolding in rabbit reticulocyte lysate; luciferase refolding luminescence, 3 h; inhibition, % at 5.6 µM; actives 0.91% (n = 290,000); AID 1789;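 active = inhibition above the screen-wide mean plus 3 SD, computed separately per campaign, cut at about 16% in these data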;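 note: inhibitors lower the luminescence because luciferase stays unfolded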
HSF1 inh – HSF1 inhibition; actives 0.77% (n = 300,000); AID 2098; NIH3T3-HGL HSE-luciferase, MG132-induced, luminescence 8 h; active compounds read low; activity change, negative = inhibition, % at 7.5 µM (by protocol);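 active = more than half of replicate wells show activity change below -50%, luminescence cut by over half; inconclusive = some wells, but at most half, below -50%; inactive = no replicate well below -50%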;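 note: luciferase reports HSF-1 transcriptional activity via heat shock element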
MPTP inh – blocks calcium-induced mitochondrial swelling; actives 1.4% (n = 360,000); inhibition, % at 10 µM; isolated mouse mitochondria, Ca2+ swelling absorbance, 30 min; AID 602449;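 active = inhibition of 50% or more, scaled per plate between neutral and stimulator controls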
Platelet DG rel – platelet dense granule release activity; human platelet-rich plasma, SFLLRN dense granule ATP release, luminescence; inhibition, %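 (compounds screened at 7.5 µM in platelet-rich plasma)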; actives 0.22% (n = 300,000); AID 1663;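 active = mean replicate score, as percent of positive control, at or above 50; inconclusive = mean below 50 but at least one replicate at or above 50; inactive = mean and every replicate below 50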
Large screens that a line does not name were inactive.

O=C(O)[C@H]1CCCC[C@H]1C(=O)Nc1ccc(S(=O)(=O)N2CCOCC2)cc1	none
O=C(NCCc1ccccc1)c1ccc2c(=O)[nH]c3c(C(=O)NCC4CCCO4)sc(=S)n3c2c1 (stereo not given)	none
N/C(Cc1ccc([N+](=O)[O-])cc1)=N\OC(=O)c1ccccc1F	HSF-1 act 65.7
CCOC(=O)C1=C(C)NC(=O)NC1	Platelet DG rel 60
Clc1ccc(CON/C=N/c2ncnc3sccc23)cc1	HSP90 refold inh 16.9
Cc1cc([N+](=O)[O-])ccc1NC(=O)c1csc(C)c1C	HSF-1 act 53.5
COc1cc2nc(CSc3nc(-c4ccc(F)cc4)cs3)[nH]c(=O)c2cc1OC	HSF-1 act 66.7
CN(C)/C=C/C(=O)c1cccc(Oc2ncccn2)c1	HSF-1 act 72
Cc1csc(=O)n1CCC(=O)OCC(=O)c1c(N)n(CC(C)C)c(=O)n(C)c1=O	none (no result: HSP90 refold inh)
CC(C)c1ccc(NC(=O)/C(C#N)=C/c2ccncc2)cc1	none
O=C(CSC1=N/C(=C/c2ccco2)C(=O)N1c1ccc(OC(F)F)cc1)NC1CCS(=O)(=O)C1 (stereo not given)	HSF-1 act 64
CC1(C)CC(=O)C=C(Nc2ccc(Br)cc2F)C1	HSF1 inh -64
COc1cccc(CNC(=O)[C@@H](C)N2C(=O)N3CCc4c([nH]c5ccc(OC)cc45)C3(C)C2=O)c1 (stereo not given in full)	none
O=C(CSC1=NCCS1)Nc1nc2ccccc2s1	HSF-1 act 56.3
O=C(NC(c1ccc(-c2ccccc2)cc1)c1cnccn1)C1CCN(Cc2ccc3c(c2)OCO3)CC1 (stereo not given)	none (no result: HSF-1 act, dFosB act, HSP90 refold inh, HSF1 inh, Platelet DG rel)
Cc1c(C(=O)Nc2nccs2)oc2ccc(F)cc12	none (no result: HSF-1 act, HSP90 refold inh, HSF1 inh, Platelet DG rel)
C#CCOc1ccc(C2C3=C(CC(C)(C)CC3=O)N(CC(=O)O)C3=C2C(=O)CC(C)(C)C3)cc1OC	HSF-1 act 60
CC(=O)c1cc2c(cc1NC(=O)CN(C)S(=O)(=O)c1cccs1)OCO2	none (no result: HSF-1 act, HSP90 refold inh, HSF1 inh, Platelet DG rel)
CC1C(=O)N(Cc2ccc([N+](=O)[O-])cc2)c2ccccc2N1C(=O)C1CC1 (stereo not given)	none (no result: dFosB act, MPTP inh)
O=C(Nc1nc(-c2ccc(Cl)s2)cs1)c1ccco1	HSF-1 act 67
Cc1cc(C)cc(OCC(=O)Nc2ccc(N3CCCC3)cc2)c1	dFosB act 65
CC(C)N1C(=O)CN(C2CCCCCC2)C(=O)C1c1ccccc1F (stereo not given)	HSF1 inh -56
CCC1(C)Cc2nc3[nH]c(=S)n(-c4ccccc4)c(=O)c3cc2CO1 (stereo not given)	none
COc1ccc(-c2cc(C(=O)Nc3cccnc3Cl)no2)cc1	none
CC(=O)N1CCc2cc(S(=O)(=O)NC(Cc3ccccc3)C(=O)NC3CCCCCC3)ccc21 (stereo not given)	HSF-1 act 54
CC(C)=CCC[C@H](C)CC1Cc2[nH]c(=S)[nH]c(=O)c2C(c2ccc(Cl)cc2)O1 (stereo not given in full)	none (no result: HSF-1 act, dFosB act, HSP90 refold inh, HSF1 inh, Platelet DG rel)
CC1(C)Cc2nc3[nH]c(=S)n(-c4ccccc4)c(=O)c3cc2CO1	HSF1 inh -62
O=C(CCc1nc2ccccc2c(=O)[nH]1)NCc1ccccn1	none
O=C(CCc1nc2ccccc2c(=O)[nH]1)NCCN1C(=O)S/C(=C\c2ccccc2Cl)C1=O	none (no result: HSP90 refold inh)
CCCC(=O)Nc1nnc([C@H]2C[C@H](O)[C@@H](CO)O2)s1	none (no result: HSF-1 act, dFosB act, HSP90 refold inh, HSF1 inh, Platelet DG rel)
COc1cc2ccccc2cc1C(=O)Nc1ccccc1N1CCCC1	none (no result: HSP90 refold inh)
O=C(NCc1ccccc1)c1cc(C2CCCN(S(=O)(=O)c3cccs3)C2)on1 (stereo not given)	none (no result: HSF-1 act, dFosB act, HSP90 refold inh, HSF1 inh, Platelet DG rel)
Cc1ccc(O)c(NC(=O)Cc2ccc3ccccc3c2)c1	HSF-1 act 161
COc1ccc(CNC(=O)C/C(C)=N/NC(=O)c2ccc(OC)cc2OC)cc1	none
CN(CC(=O)Nc1ccc(SC(F)F)cc1)C1CCCCC1	none
C/C(N)=C(/C#N)C(=O)CSc1nnc(NC(C)C)s1	none
COC(=O)c1cccc(CN2C(=O)C(C)Sc3cc(Cl)ccc32)c1 (stereo not given)	none (no result: HSF-1 act, dFosB act, HSP90 refold inh, HSF1 inh, Platelet DG rel)
Cc1cc(C)cc(OCC(=O)O/N=C(\N)c2ccccn2)c1	none
O=C(CSc1ncc(-c2ccccc2)n1C1CCCC1)N1CCc2ccccc21	none
c1ccc2c(Cn3ccnc3)cccc2c1	none
O=C(Nc1ccccc1C(=O)N1CCCC1)c1ncoc1-c1cccc(Cl)c1	HSF-1 act 62
COc1ccc(C(=O)N=c2nc3ccccn3s2)cc1	Platelet DG rel 50
CN(CC(=O)NCc1cccnc1)S(=O)(=O)c1ccc2c(c1)c(=O)n(C)c(=O)n2C	HSF1 inh -85.5
CC(C)(C)c1ccc(C(=O)NNC(=O)CNC(=O)c2cccs2)cc1	none (no result: HSF-1 act, HSP90 refold inh, HSF1 inh, Platelet DG rel)
CC1CCN(c2ccc(C=O)o2)CC1	HSF-1 act 57.9
O=C(Nc1ccncc1)c1ccc(Br)cc1	none
COc1ccccc1NS(=O)(=O)c1ccc(NC(C)=O)cc1	Platelet DG rel inconclusive
O=C(CN(CC1CCCO1)S(=O)(=O)c1ccc(S(=O)(=O)NC2CC2)cc1)Nc1ccccc1 (stereo not given)	HSF-1 act 115
COc1ccc(NC(=O)CSc2nnc3ccc(-c4ccncc4)nn23)cc1OC	HSF1 inh -75
O=c1[nH][nH]c2cc(=O)n(-c3cccc(C(F)(F)F)c3)nc12	HSF-1 act 52
COc1cc2sc3cc(NCC[C@@H]4CCCN4C)ccc3c(=O)c2cc1OC	dFosB act 30 (no result: HSF-1 act, HSP90 refold inh, HSF1 inh, Platelet DG rel)
COC(=O)c1ccc(N2CCOCC2)c(NC(=O)Nc2cccc(OC)c2)c1	none
COCCN(Cc1ccccc1)C(=O)c1c(C)nn(-c2ccccc2)c1C	none
CCOc1ccc(CCNC(=O)c2cccc(C#N)c2)cc1OCC	none
O=C1c2ccccc2C(=O)N1CCSc1ccccc1	HSF-1 act 103
S=c1[nH]nc(-c2ccccc2)n1/N=C/c1ccc(-c2ccccc2Cl)o1	HSF-1 act 150.9
COc1ccc(C(C)=O)cc1Cn1c(C)c(C(=O)NCC(C)C)sc1=O	none (no result: HSF-1 act, dFosB act, HSP90 refold inh, HSF1 inh, Platelet DG rel)
CC(C)N(C(=O)COC(=O)c1ccccc1C(=O)c1ccc(Cl)c([N+](=O)[O-])c1)C(C)C	HSF-1 act 90.7
O=C(Nc1ccn(Cc2ccccc2F)n1)c1ccc(COc2cccc(Br)c2)cc1	HSF-1 act 51.5
CCCCN(C(=O)c1cccc(S(=O)(=O)N2CCCCC2)c1)C1CCS(=O)(=O)C1 (stereo not given)	none
O=C(NNC1=Nc2ccccc2SC1)c1ccc(F)cc1	none
c1ccc(-c2csc3ncnc(NCCCN4CCOCC4)c23)cc1	none
